Screening results as filed in PubChem BioAssay.
Compounds with a hit are over-represented: about 3.1% of the library has one in this group of screens.
PNC assembly inh = inhibitors of perinucleolar compartment assembly; PC3M PTB-GFP, PNC prevalence imaging, 16 h; active compounds read low; activity change (PNC), negative = inhibition, % at 10 µM; hit rate 3.1% among 140,000;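 active = readout at or below -70, meaning at least 70% loss of cells showing the perinucleolar compartment, a nuclear body marking cancer cells; inconclusive = readout between -30 and a set limit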
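Compounds are pinned in duplicate onto adhered PC3M cells stably expressing GFP-tagged PTB and incubated 16 h at 37 C. Cells are then fixed, nuclei stained with Hoechst, and PNC-positive cells counted.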
15-hLO-2 inh = blocks human 15-lipoxygenase 2 activity. purified 15hLO-2, xylenol orange hydroperoxide absorbance. Potency, µM (top dose mostly 57.1 µM), hits mostly inhibitors. hit rate 0.56% among 110,000; note: nearly all actives have a fitted effect of over 60% in size
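Purified human 15hLO-2 (50 nM) preincubated 15 min with compound, then 45 uM arachidonic acid for 90 min at RT in 25 mM Hepes pH 7.5, 0.01% Triton X-100. Hydroperoxide detected by Fe-xylenol orange; 573/405 nm absorbance ratio.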
ALOX12 inhib = blocks human 12-lipoxygenase activity. P18054. purified 12-hLO, xylenol orange hydroperoxide absorbance. hit rate 0.12% among 150,000. Potency, µM (titrated, usually from 57.1 µM), usual class: inhibitors. AID 1452; note: nearly all actives have a fitted effect of over 55% in size
Target sequence (P18054 whole entry, looked up): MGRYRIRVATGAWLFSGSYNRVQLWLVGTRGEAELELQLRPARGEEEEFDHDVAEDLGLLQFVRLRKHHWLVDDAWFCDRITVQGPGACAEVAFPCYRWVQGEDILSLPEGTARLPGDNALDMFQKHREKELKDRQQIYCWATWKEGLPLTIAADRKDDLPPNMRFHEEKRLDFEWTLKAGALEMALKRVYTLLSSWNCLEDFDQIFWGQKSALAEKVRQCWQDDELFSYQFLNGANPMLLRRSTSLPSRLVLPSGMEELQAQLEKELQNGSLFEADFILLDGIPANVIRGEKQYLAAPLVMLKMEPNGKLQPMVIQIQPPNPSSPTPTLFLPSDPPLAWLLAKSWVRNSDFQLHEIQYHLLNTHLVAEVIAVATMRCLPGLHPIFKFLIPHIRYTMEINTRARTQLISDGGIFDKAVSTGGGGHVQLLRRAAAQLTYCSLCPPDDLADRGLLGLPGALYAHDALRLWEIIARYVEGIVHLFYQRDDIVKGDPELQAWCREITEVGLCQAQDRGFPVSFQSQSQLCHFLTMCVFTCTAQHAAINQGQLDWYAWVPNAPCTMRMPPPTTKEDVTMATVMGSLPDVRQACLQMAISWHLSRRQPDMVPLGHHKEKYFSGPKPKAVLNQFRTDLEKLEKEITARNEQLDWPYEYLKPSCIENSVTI
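Purified human 12hLO (150 nM final) was preincubated with compounds for 15 min at room temperature in 25 mM Hepes pH 7.0, 0.01% Triton X-100, then reacted with 40 uM arachidonic acid for 30 min. Hydroperoxide was detected with ferrous iron/xylenol orange.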
Numbers stand for hits; i = inactive; ? = inconclusive; nt = not tested or not shown; [ ] = another dose, or the depositor's remark. Unless noted, calls come from the whole dose curve; as a rule, active = well fitted curve in the direction sought with a large enough effect; inconclusive = small, poorly fitted or top-dose-only effect, or another doubt; inactive = no such curve, though single readings can be large; an effect the other way counts as inactive or inconclusive.

SMILES	PNC assembly inh	15-hLO-2 inh	ALOX12 inhib
COCC(C)n1c(SCC(=O)NNC(=O)c2ccc(F)cc2)nc2ccccc2c1=O (centres undefined)	-94	nt	i
Cc1nc2sccn2c(=O)c1CCN1CCC(=C(c2ccc(F)cc2)c2ccc(F)cc2)CC1	-115	i	i
O=C(Cn1[nH]c(=O)c2ccccc2c1=O)OCC(=O)N1CCc2ccccc2C1	i	i	i
Cc1ccc(N)cc1[N+](=O)[O-]	nt	i	i
CC1=C(C(=O)O)N2C(=O)[C@@H](NC(=O)[C@@H](N)c3ccc(O)cc3)[C@@H]2SC1	nt	i	i
OCCN(CCO)c1ncnc2nc[nH]c12	nt	i[11.4 µM]	i[11.4 µM]
O=C1NN(c2ccc(Cl)c(Cl)c2)C(=O)/C1=C/c1cccc(OC(=O)c2cccs2)c1	i	10µM	?
CCS(=O)(=O)N1CCN(c2ccc(Cl)cc2[N+](=O)[O-])CC1	-83	nt	i
O=C(O)c1cc(-c2ccco2)[nH]n1	-89	nt	i
Cc1ccccc1N=C1N=C(N)c2ccccc21	-96	nt	i
COC1C(O)CC(=O)OC(C)C/C=C/C=C/[C@@H](OC2CCC(N(C)C)C(C)O2)C(C)C[C@@H](CC=O)[C@@H]1O[C@H]1OC(C)[C@H](O[C@@H]2C[C@@](C)(O)C(O)C(C)O2)C(N(C)C)C1O (some centres undefined)	nt	i	i
O=C(N/N=C/c1cn(-c2ccccc2)nc1-c1cc2ccccc2o1)c1cccnc1	-106	nt	i
CCCOCC(C)O (centres undefined)	nt	i	i
CCCCC/C=C\CC(O)/C=C/c1cccc(CC(O)CCCCO)n1 (centres undefined)	nt	nt	i
C/C=C1/C2C=C(C)CC1(N)c1ccc(=O)[nH]c1C2 (centres undefined)	nt	i[0.0915 µM]	i[0.00818 µM]
CCOC(=O)CCCCNCc1ccccc1	-100	nt	i
NCCn1c(-c2ccccc2)cc(C(=O)O)c1-c1ccccc1F	-81.2	nt	i
Cc1c(C)[n+](=O)c2c(n1[O-])CCC2	i	i	i
O=c1cnc2cnc(OCc3ccccc3)nc2n1CCc1ccccc1	nt	i	i
C=C1C2=CC(=O)OC(c3ccoc3)[C@]2(C)CCC1[C@]1(C)C=CC(=O)C(C)(C)C1CC(=O)OC (some centres undefined)	nt	i	i
Cc1ccc(/C(C#N)=C\c2ccc(N3CCOCC3)o2)cc1	i	13µM	i
Cc1noc(C)c1-c1ccc2ncnc(N3CCN(C)CC3)c2c1	nt	i	nt
CN1CCN(CC(=O)n2c3c(c4ccccc42)CCCC3)CC1	?	i	i
Cc1ccc2c(c1)C(c1ccccc1)N(C(=O)C(C)C)CC(=O)N2 (centres undefined)	i	i	i
O=C(CCN1C(=O)C2C3C=CC(C3)C2C1=O)NCCc1ccccc1 (centres undefined)	-93	i	i
SMILES	PNC assembly inh	15-hLO-2 inh	ALOX12 inhib
CN(C)c1nc(OCCNC(=O)Nc2ccccc2)nc(N2CCOCC2)n1	i	i	i
NC(=O)c1cc(-c2ccccc2)nc(Oc2ccccc2)n1	-117	i	i
O=C(NCCSCc1ccco1)Nc1cccc(Cl)c1	-84	i	i
O=c1[nH]ncc2c3ccccc3n(Cc3ccccc3)c12	i	i	i
O=C(O)c1ccc(Cl)c(S(=O)(=O)Nc2ccccc2)c1	nt	nt	i
CC(=O)Nc1ccc(NC(=O)COC(=O)c2c(C)nn(-c3ccccc3)c2C)cc1	-83	nt	i
O=C(O)C1C2CCC(C2)C1C(=O)NCc1ccco1 (centres undefined)	-100	i	i
COc1ccc(CCNC(=S)Nc2ccc(C)cc2C)cc1	i	nt	?
CCOC(=O)c1ccccc1NC(=O)CSc1nnnn1C	i	nt	i
CN(Cc1ccco1)c1cc(-c2cccc(NS(C)(=O)=O)c2)ncn1	nt	i	nt
CC[C@@]1([N+](=O)[O-])C[C@H]2C=C[C@@H]1C2	nt	i[11.4 µM]	i[11.4 µM]
O=C(Cc1coc2ccc3ccccc3c12)Nc1nnc(C2CC2)s1	-100	i	i
N#CCCn1c(=O)c(-c2ccccc2)nc2cnc(Oc3cccc(Cl)c3)nc21	nt	i	i
O=C1c2ccccc2-c2nnc(-c3ccccc3)cc21	i	i	i
CC(=O)NCCNc1ncncc1-c1ccccc1CN(C)C	nt	i	nt
COc1ccc(-n2nnnc2SCC(=O)NCc2ccco2)cc1OC	i	i	i
CC(=O)O[C@H]1CC[C@@]2(C)C(=CC[C@@H]3[C@H]4CC[C@@H]([C@H](C)C(=O)O)[C@]4(C)CC[C@H]32)C1	nt	i[11.4 µM]	i[11.4 µM]
O=C(COc1ccccc1)N1CCN(C(=O)c2ccco2)CC1	i	i	i
CCOC(=O)c1c(-c2cccs2)csc1NC(=O)c1ccco1	-100	nt	i
CC(=O)Nc1ccc(OC(=O)c2cc([N+](=O)[O-])ccc2Cl)cc1	i	i	i
CC(C)Cc1nc2oc3c(NCC4CCCO4)ncnc3c2c2c1CCC2 (centres undefined)	-100	i	i
COCCn1c(SCC(=O)NNC(=O)c2ccccc2)nc2ccccc2c1=O	?	nt	i
COc1ccc(N(CC(=O)O)N=O)cc1	nt	i[11.4 µM]	i[11.4 µM]
CC(=O)Nc1ccc(S(=O)(=O)Oc2ccc3c(c2)C(C)=CC(C)(C)N3)cc1	-109	nt	i
O=C1CN(S(=O)(=O)c2ccc(F)cc2)CC(=O)N1CCc1ccccc1	-100	i	i
SMILES	PNC assembly inh	15-hLO-2 inh	ALOX12 inhib
CCNc1ncc2nc(-c3ccccc3)c(=O)n(CCOC)c2n1	nt	i	nt
CCCCc1nc2c(c3c1C[C@H](C)OC3)CN(C(=O)NCCc1c[nH]c3ccccc13)CC2	nt	nt	i[11.4 µM]
COc1ccc(CNc2ncncc2-c2cccc(C#N)c2)c(OC)c1	nt	i	nt
CC1=NOC(=O)/C1=C/c1ccc(-c2ccc(Cl)cc2)o1	i	7.9µM	?
O=C(O)[C@H]1C[C@@H](CP(=O)(O)O)CCN1	nt	i	i
COc1ccccc1CNC(=O)C1COc2ccccc2O1 (centres undefined)	i	i	i
CCOC(=O)C1=C(C)Nc2nnnn2C1c1c[nH]c2ccccc12 (centres undefined)	i	i	i
CCC(=O)NCCC1CCc2ccc3c(c21)CCO3 (centres undefined)	nt	i	i
Clc1ccc(-n2nnnc2-c2ccccc2)cc1	?	i	i
COc1ccccc1CN1CC[C@@]2(CCCN(S(=O)(=O)c3ccccc3)C2)C1	nt	i	i
COc1cccc(NC(=O)CCC(=O)Nc2cccc(OC)c2)c1	i	nt	i
C[C@@]1(C(NS(=O)(=O)c2cccc3cccnc23)c2ccc(-c3ccccc3)cc2)C[C@H]1C1CCCCC1 (some centres undefined)	nt	i	i
CC(Oc1cccc(F)c1)C(=O)/C=C\N(C)C (centres undefined)	i	i	i
CCCCC[C@H](O)/C=C/[C@H]1OC(=O)C[C@H](O)[C@@H]1C/C=C\CCCC(=O)O	nt	nt	i
COc1cc([C@@H](O)CO)ccc1OS(=O)(=O)O	nt	i	i
COc1ccc(/C=C2\CCn3c2nc2cc(C(=O)O)ccc2c3=O)cc1O	-96	nt	i
